“And” between values parts separate entries of the source, which are not always exact repeats. Equal values may be shown once. Where a name gives a salt, the structure may show the parent alone.
How the values were obtained:
Assay in all cases: cell viability relative to vehicle control; higher = less cytotoxic
Conditions in all cases: 10 µM
K562 = system: K562
How it was run: (§1)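 Screening covered the Selleck bioactive, kinase and epigenetic probe libraries, less identity-inconsistent compounds, on CRISPR-edited mutant clones and isogenic wild-type clones of four leukaemia lines. Cells, at 2000 per well in 50 µL medium, received a single 10 µM acoustically dispensed dose. After 48 h the supernatant was removed and CellTiter-Glo luminescence was read. Viability was analysed in Genedata Screener as percent of the on-plate vehicle control.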

MARIMO = system: MARIMO
How it was run: as §1

MOLM14 = system: MOLM14
How it was run: as §1

OCI-AML2 = system: OCI-AML2
How it was run: as §1

Row | SMILES | cell viability (K562; SRSF2 genotype: SRSF2 P95H/wt) | cell viability (K562; SRSF2 genotype: SRSF2 wt/wt) [%] | cell viability (MARIMO; SRSF2 genotype: SRSF2 P95H/wt) [%] | cell viability (MARIMO; SRSF2 genotype: SRSF2 wt/wt) [%] | cell viability (MOLM14; SRSF2 genotype: SRSF2 P95H/wt) [%] | cell viability (MOLM14; SRSF2 genotype: SRSF2 wt/wt) [%] | cell viability (OCI-AML2; SRSF2 genotype: P95H/wt) [%] | cell viability (OCI-AML2; SRSF2 genotype: wt/wt) [%]
1 | COc1ccc(-c2nc(N3CCOCC3)c3sc(CN(C)c4ncc(C(=O)NO)cn4)cc3n2)cn1 | 1.16% and 7.95% | 2.68 | 1.32 | 2.78 | 0.39 | 0.45 | 0.79 | 1.17
2 | O=C(Nc1ccc(-c2ccnc(Nc3ccc(N4CCOCC4)cc3)n2)cc1)C1CCCN1 (configuration not stated) | 89.5% and 97.2% | 89.5 | 72.2 | 73.5 | 35.5 | 22.4 | 43.1 | 39.2
3 | CC1=CCC(=C(C)C)C(=O)CC(C)=CCC1 [Germacrone] | 110% and 109% | 111 | 107 | 103 | 110 | 106 | 95.1 | 101
4 | O=C1NS(=O)(=O)c2ccccc21 [Saccharin] | 99% and 89.3% | 93.9 | 90.5 | 101 | 97.9 | 96.6 | 89.5 | 103
5 | COc1ccc(/C=C/C(=O)C2(C(=O)/C=C/c3ccc(OC)c(OC)c3)CCCCC2)cc1OC | 5.82% and 13.9% | 10.6 | 2.25 | 2.73 | 0.4 | 0.31 | 0.35 | 0.43
6 | CCN(CC)CCCC(C)Nc1c2ccc(Cl)cc2nc2ccc(OC)cc12 (configuration not stated) [Quinacrine Dihydrochloride Dihydrate] | 2.28% and 4.46% | 2.17 | 1.66 | 2.15 | 0.54 | 0.64 | 0.59 | 0.97
7 | CC(=O)/N=c1/sc(S(N)(=O)=O)nn1C [Methazolamide] | 109% and 102% | 95.2 | 106 | 111 | 98.5 | 102 | 100 | 105
8 | O=C(O)c1ccccc1C(=O)Nc1ccc(-c2ccccc2)cc1 [Kartogenin] | 106% and 113% | 103 | 105 | 107 | 106 | 105 | 105 | 97.9
9 | COC(=O)c1cc(O)c(O)c(O)c1 [Methyl gallate] | 103% and 104% | 96.7 | 89.7 | 101 | 90.6 | 104 | 96.9 | 110
10 | O=c1cc(-c2ccc(O)cc2)oc2c([C@@H]3O[C@H](CO)[C@@H](O)[C@H](O)[C@H]3O)c(O)cc(O)c12 [Vitexin] | 109% and 103% | 101 | 108 | 107 | 101 | 105 | 103 | 107
11 | CC(=O)NS(=O)(=O)c1ccc(N)cc1 [Sulfacetamide Sodium] | 96.5% and 94.7% | 101 | 96.3 | 101 | 101 | 101 | 108 | 96.6
12 | CCCC(=O)NCCc1csc(-c2ccc(Cl)cc2)n1 [Azoramide] | 86.4% and 89.4% | 98.4 | 79.9 | 83.8 | 102 | 99.5 | 71.1 | 75.5
13 | Cn1cnc(=N)c2[nH]cnc21 [3-Methyladenine (3-MA)] | 94.6% and 88.8% | 106 | 82.6 | 92.4 | 88 | 92 | 93.4 | 97.6
14 | O=C(O)COCCN1CCN(C(c2ccccc2)c2ccc(Cl)cc2)CC1 (configuration not stated) [Cetirizine Dihydrochloride] | 94.7% and 100% | 98.7 | 95 | 93.1 | 94.2 | 100 | 103 | 101
15 | Cc1cc(=O)[nH]c(=S)[nH]1 [Methylthiouracil] | 99.3% and 106% | 90.5 | 96.7 | 107 | 99.9 | 103 | 95.5 | 104
16 | CN(C)/N=N/c1[nH]cnc1C(N)=O [Dacarbazine (DTIC-Dome)] | 117% and 112% | 110 | 108 | 107 | 97.6 | 108 | 107 | 112
17 | Cc1ccc(NCCN(C)CCNc2ccnc3cc(Cl)ccc23)c2c(=O)c3ccccc3sc12 | 75.8% and 92.5% | 76.6 | 78 | 88.2 | 81 | 79.7 | 85.9 | 84
18 | C=C1C[C@@]23CC[C@H]4[C@@](C)(CCC[C@@]4(C)C(=O)O[C@@H]4O[C@H](CO)[C@@H](O)[C@H](O)[C@H]4O)[C@@H]2CC[C@]1(O[C@@H]1O[C@H](CO)[C@@H](O)[C@H](O)[C@H]1O)C3 [Rubusoside] | 100% and 97.7% | 101 | 110 | 104 | 104 | 103 | 104 | 114
19 | CCCCCCCCC[C@H](O)CC(=O)CCc1ccc(O)c(OC)c1 [10-Gingerol] | 92.4% and 91.5% | 98.5 | 91.1 | 92.4 | 90 | 94 | 82.5 | 82.4
